Experimental data as given in PubChem BioAssay (NCI).
About 83,000 compounds went through this panel and 20% of them were active in at least one assay; those are over-represented in the sample as a whole.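 48-hour exposure, single concentration, 96-well plates; percent growth endpoint where 0 means no net growth. Active: below 10.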 Values without a mark were called inactive. Activity calls are given as the source filed them.

Tests used:
Experiment in all cases: NCI-60 one-dose screen, 48 h (100 = growth as untreated, 0 = no growth, -100 = all killed)
Conditions in all cases: 10 µM unless noted
[1] = system: NCI-H23 lung
[2] = system: NCI-H226 lung
[3] = system: NCI-H322M lung
[4] = system: HOP-62 NSCLC
[5] = system: NCI-H460 lung
[6] = system: HOP-92 NSCLC
[7] = system: NCI-H522 lung
[8] = system: A549/ATCC NSCLC
[9] = system: 786-0 renal
[10] = system: COLO 205 colon
[11] = system: DU-145 prostate
[12] = system: MALME-3M melanoma
[13] = system: MDA-MB-231 breast
[14] = system: RXF 393 renal
[15] = system: SF-268 CNS
[16] = system: SF-295 CNS
[17] = system: SF-539 CNS
[18] = system: UACC-257 melanoma
[19] = system: M14 melanoma
[20] = system: K-562 leukemia

Compound	growth [1]	growth [2]	growth [3]	growth [4]	growth [5]	growth [6]	growth [7]	growth [8]	growth [9]	growth [10]	growth [11]	growth [12]	growth [13]	growth [14]	growth [15]	growth [16]	growth [17]	growth [18]	growth [19]	growth [20]
O=C(Cn1c(/C=C/c2cccc([N+](=O)[O-])c2)nc2ccccc2c1=O)Nc1ccccc1	77.2%	75.7%	83.9%	53.6%	67.2%	64.2%	91.8%	56.1%	59.6%	81.1%	69.4%	75.1%	33.8%	55.5%	78.5%	68.5%	8.73% (active)	104%	70.6%	–
COc1ccc(C(=O)/C=C/c2cccc(Br)c2)cc1S(N)(=O)=O	-66.3% (active)	17.4%	3.22% (active)	-86.8% (active)	2.36% (active)	-9.79% (active)	-79% (active)	-86.2% (active)	-98.3% (active)	-92.6% (active)	-37% (active)	-33.5% (active)	-65.5% (active)	-80.3% (active)	-39.4% (active)	-81.2% (active)	-95.7% (active)	-80% (active)	-93% (active)	–
CN1CCN(c2ccc3c(c2)nc(NNC(=O)c2ncccn2)c2cccn23)CC1	4.51% (active)	-22.8% (active)	-7.59% (active)	-19.7% (active)	3.42% (active)	-14.8% (active)	-7.36% (active)	12.5%	-96.8% (active)	-85.7% (active)	1.57% (active)	-41.8% (active)	-45.8% (active)	-53.6% (active)	-15.7% (active)	-90% (active)	-83% (active)	17.8%	-53.5% (active)	–
O=C1Nc2ccc([N+](=O)[O-])cc2C1=Nc1ccccc1	106%	102%	96.1%	114%	109%	118%	110%	130%	102%	108%	114%	100%	95.3%	143%	98.9%	90.7%	91.8%	134%	104%	–
COc1ccc(-c2nnc3ccc(N/N=C/c4ccc(O)cc4)nn23)cc1	32.5%	77.5%	61.9%	88.4%	44.3%	31.3%	46.7%	58.5%	22.9%	56.5%	51.9%	64.2%	60.6%	42.7%	35.8%	43.6%	36.4%	82.3%	56.4%	–
COc1ccc(/C=C2\C(=N)N=C(SCc3nc4ccccc4[nH]3)NC2=O)cc1	100%	98.1%	110%	105%	105%	–	103%	112%	114%	122%	115%	102%	105%	122%	109%	103%	103%	108%	112%	112%
CC(=O)/C=C/c1cccc2c1C(=O)NC(C)(c1cc3cc(Br)ccc3oc1=O)N2 (centres undefined)	17.9%	34.3%	52.5%	50%	51.9%	–	26.8%	55.1%	33.2%	79.6%	19.1%	31.3%	18%	-12.9% (active)	56.1%	39%	19.2%	27.2%	31.4%	0.91% (active)
CC(C)(C)OC(=O)/C=C/c1cccc2c1C(=O)NC(C)(c1cc3cc(Cl)ccc3oc1=O)N2 (centres undefined)	53%	50.6%	60.9%	64%	43.9%	–	34.9%	27.4%	54.5%	19.4%	61.1%	51.2%	67.1%	10.2%	51.4%	24.9%	66.7%	41.7%	49.3%	17.1%
O=C(NNc1nc2cc(F)ccc2n2c(CN3CCCCC3)ccc12)c1cnccn1	-21.3% (active)	-24.6% (active)	-7.19% (active)	-59.2% (active)	-11.7% (active)	-24.8% (active)	-50.9% (active)	-76.8% (active)	-98.3% (active)	-50.5% (active)	-43.7% (active)	22.6%	-31.1% (active)	-83.3% (active)	-20.9% (active)	-92% (active)	-66% (active)	-81.1% (active)	-86.5% (active)	–
COc1ccc(-c2nc3cc(C)ccc3n2CC(=O)N=Nc2c(O)[nH]c3ccccc23)cc1	-10.8% (active)	-35.5% (active)	33.1%	10.4%	-17.7% (active)	–	42.1%	-34% (active)	60.8%	7.85% (active)	9.13% (active)	-60% (active)	-54.2% (active)	-29.7% (active)	-5.5% (active)	15.4%	-90.2% (active)	-7.27% (active)	-71.5% (active)	4.42% (active)
COc1ccc(C(=O)/C=C/c2c(F)cccc2Cl)cc1S(N)(=O)=O	-16% (active)	22.2%	17.4%	2.33% (active)	3.49% (active)	9.66% (active)	-61.1% (active)	8.28% (active)	0.405% (active)	-84.7% (active)	-0.489% (active)	12.7%	17.2%	-44.4% (active)	24.4%	12.7%	-62.9% (active)	12.7%	-59.4% (active)	–
O=C(NNc1nc2cc(C(F)(F)F)ccc2n2cccc12)c1cnccn1	-27.5% (active)	-53.5% (active)	-13.6% (active)	-73.4% (active)	-30.3% (active)	-74% (active)	-60.2% (active)	-60.5% (active)	-99.1% (active)	-72.3% (active)	-57.5% (active)	-57.2% (active)	-66.8% (active)	-74% (active)	-53.4% (active)	-92.1% (active)	-83% (active)	-83.9% (active)	-81.9% (active)	–
COc1c(F)ccc(C(=O)Nc2ccc3nc(NC(=O)C4CCCN(S(=O)(=O)C5CC5)C4)sc3c2)c1F (centres undefined)	31.5%	34.8%	65.2%	68.4%	48.5%	–	40.7%	54%	31.1%	32.4%	66.8%	43.5%	46.7%	-4.35% (active)	76.2%	18.1%	37.6%	20.9%	50.3%	20.5%
C=C1CCC2C3(C)COC(c4ccccc4)OC3CCC2(C)C1CC(Sc1ccccc1)C1=CCOC1=O (centres undefined)	44.2%	10.6%	80.5%	88.6%	84.6%	–	3.01% (active)	35.3%	52.3%	71.3%	70.6%	92.8%	62.5%	72.7%	83.3%	62.7%	17.7%	63.8%	53.7%	7.88% (active)
CN1CCN(c2ccc(C(=O)/C=C/c3ccc(Br)cc3)cc2)CC1	52.4%	12.6%	62.8%	22.1%	64.4%	13.2%	52.8%	7.46% (active)	19.5%	-14.7% (active)	32.9%	74.4%	16.7%	31.5%	62.2%	35.2%	-34.9% (active)	25.4%	-36.3% (active)	–
O=C(COc1ccc(NC(=O)Nc2ccc(Cl)c(Cl)c2)cc1)N=Nc1c(O)[nH]c2ccc(Br)cc12	-10.7% (active)	-58.1% (active)	-15.4% (active)	-71.3% (active)	7.45% (active)	–	-64.7% (active)	-45.8% (active)	-70.3% (active)	-57% (active)	-30.1% (active)	-85.4% (active)	-59.3% (active)	-54.3% (active)	1.44% (active)	-68.3% (active)	-90.8% (active)	-76.5% (active)	-63.8% (active)	7.78% (active)
